In PubChem BioAssay (NCATS):

Target: Glucocorticoid receptor (Homo sapiens) (UniProt P04150)
Assay: GR-GFP Redistribution (AID 450)
Settings: U2OS GR-GFP nuclear translocation, laser cytometry, 2 h; series mostly up to 20.6 µM;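 active means compounds whose dose series gives a full or clear partial fitted curve of increased nuclear translocation; inconclusive means weak partial curve or effect only at the top dose; inactive means no dose-dependent translocation response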
Potency means the concentration at half of the fitted maximal effect.

Sequence of Glucocorticoid receptor (Homo sapiens) (P04150 whole entry, looked up): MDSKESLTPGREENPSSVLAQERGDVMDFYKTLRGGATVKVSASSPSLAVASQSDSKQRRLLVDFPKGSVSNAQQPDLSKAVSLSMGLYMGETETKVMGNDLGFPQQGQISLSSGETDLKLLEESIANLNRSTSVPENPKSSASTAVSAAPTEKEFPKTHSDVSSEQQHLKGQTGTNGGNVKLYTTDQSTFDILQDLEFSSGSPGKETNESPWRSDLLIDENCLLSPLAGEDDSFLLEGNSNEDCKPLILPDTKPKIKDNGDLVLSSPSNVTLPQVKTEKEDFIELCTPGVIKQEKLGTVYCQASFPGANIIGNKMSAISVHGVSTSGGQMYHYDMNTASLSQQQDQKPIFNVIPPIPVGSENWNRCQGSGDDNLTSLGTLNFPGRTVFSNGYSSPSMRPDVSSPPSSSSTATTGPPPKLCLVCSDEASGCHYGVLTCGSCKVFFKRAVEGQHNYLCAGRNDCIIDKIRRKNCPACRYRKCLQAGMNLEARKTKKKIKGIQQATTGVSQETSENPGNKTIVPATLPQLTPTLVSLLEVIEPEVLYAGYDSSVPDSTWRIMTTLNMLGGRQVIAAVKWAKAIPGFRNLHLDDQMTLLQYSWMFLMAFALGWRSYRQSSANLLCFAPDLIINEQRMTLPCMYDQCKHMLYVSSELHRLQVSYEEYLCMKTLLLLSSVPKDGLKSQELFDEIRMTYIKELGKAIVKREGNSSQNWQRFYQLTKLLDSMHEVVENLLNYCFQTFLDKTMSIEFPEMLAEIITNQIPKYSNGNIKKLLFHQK

Potency, inactive:
CCCCCOc1ccccc1C(=O)NCCCC(=O)O > 20.6 µM
C=CCOc1nc2c(c(=O)n(C)c(=O)n2C)n1Cc1ccc(Cl)cc1 > 20.6 µM
CCCOc1ccc(/C(O)=C2/C(=O)C(=O)N(CCN3CCOCC3)C2c2ccccc2)cc1 (stereo not given) > 20.6 µM
Cc1ccc2cc(CN(C(=O)c3ccco3)c3ccccc3)c(=O)[nH]c2c1 > 20.6 µM
CCCNC(=O)N(C)c1nncnc1C(=O)NC > 20.6 µM
CC(=O)N1CCN(C2c3cccc4cccc(c34)C2NS(=O)(=O)c2ccccc2)CC1 (stereo not given) > 20.6 µM
CCN(CC)S(=O)(=O)c1cccc2c(N(C)C)cccc12 > 20.6 µM
Cc1cc(N2C(=O)C(=O)/C(=C(/O)c3ccccc3)C2c2cccs2)no1 (stereo not given) > 20.6 µM
CC1C[C@@]2(NC(=O)NC2=O)C(C)CN1C (stereo not given in full) > 20.6 µM
CCOC(=O)c1ccc(N2CC(O)=C(c3nc4ccccc4c(=O)[nH]3)C2=N)cc1 > 20.6 µM
COC(=O)c1ccc(CSc2nc(N3CCOCC3)c3c(c2C#N)CC(C)(C)OC3)o1 > 20.6 µM
CCC(CC)C1C(C#N)=C(N)Oc2n[nH]c(C)c21 (stereo not given) > 20.6 µM
COc1ccc(C(=O)NCC(=O)n2nc(C)cc2C)cc1OC > 20.6 µM
CC(C)CC(=O)Nc1ncnc2c1C(=O)CC(C)(C)C2 > 20.6 µM
c1ccc(CSc2nnc(SCc3ccccn3)s2)nc1 > 20.6 µM
